# From the OligoGym collection
# Target: CIRBP
# Test: pooled miR-30 sensor sort-seq; sequence = guide strand
# Conditions: shRNA
# Further: reference of the scale not given here.
row,Sequence,sensor-assay potency score (higher = more potent)
1,TTAGCGTCGTCAATGTTCTCAA,-0.0271
2,TAACTGTCGTAACTGTCTCTGT,0.0429
3,TAGCGTCGTCAATGTTCTCAAA,-1.03
4,TCTTTCACAACCACCACTTCAG,-0.118
5,ATCCTTAGCGTCGTCAATGTTC,-1.29
6,TGTCGTAACTGTCTCTGTAGGA,0.291
7,TGTCTGACGACTTGCCTGCCTG,-1.09
8,TTGCCTGCCTGGTCTACTCGGA,-0.263

# Target: CLCN5
# Test: as above
# Conditions: shRNA
row,Sequence,sensor-assay potency score (higher = more potent)
1,TATAGTAATGACAATTTTCAGT,-0.57
2,AAAAGCATCACTCACACTGTGA,-0.413
3,TTGAGGGGAAAATAGTAGCTGA,-0.729
4,TTGAAATCATCATAGGTCCCTA,-0.0127
5,TTGATAACCAGAGTCCACTTAC,-0.327
6,TTCCACAGTCATACTGTCCTGA,0.719
7,TTTTATTGGTAATCTCTCGGTG,-0.249
8,TTCCTGTATTTGTTGAAGCAGT,-0.859
9,TCAAACCAGCTAACGAACCTGA,-0.258
10,TATAGCACCAACAGCCATGCTA,-0.0804
11,TGCTATAGCACCAACAGCCATG,-1.3
12,TTAAGTCTGTCATCCAATGAGC,-1.29
13,TCTTATGAGCAAACTCTTCTTT,-0.0775
14,TTTGTCTCTCTCTTCAAAGGTG,-0.196
15,TATAACAGGATACTTGCCCAAC,-1.3
16,TTTATTGGTAATCTCTCGGTGC,0.182
17,TTTGCTTGTGTTGAAACGGTTC,-0.272
18,TTTAACACATCCTTTTTGGTAA,-0.176
19,TATATGCTTTAACACATCCTTT,-1.04
20,TAGCTGACCTCTTCAAGGCTGA,-0.234
21,TTTCATCACATCCATTGCCAGG,-1.34

# Target: CLDN16
# Test: as above
# Conditions: shRNA
row,Sequence,sensor-assay potency score (higher = more potent)
1,TCTGCAGTAATCATCAACGCTC,-0.0383
2,AATATCTGCAGTAATCATCAAC,-0.661
3,TTTACTTTTTCTCACGCCCTGC,-0.567
4,TTAAAAAGATATAAGCAGCAGG,-0.367
5,TAGAACGTTCCACATACACATC,-1.34
6,TACATTTTGGCCGTCTCTGTGC,-0.539
7,TACACATCAACAGCATACCACA,-1.23
8,TAGAATATCTGCAGTAATCATC,-0.742
9,AAGAATAATACAAACAGGCTGT,0.277
10,TTTGTGACGCATTCCCACCAGA,-0.822
11,AAATATATTGTGCAAAACCAAA,-1.81
